# Screening results from PubChem.
# JMJD2A Tudor: qHTS Assay for Inhibitors of JMJD2A-Tudor Domain. 4.4% of 390,000 active. Lysine-specific demethylase 4A (Homo sapiens), O75164. Potency, µM (titrated, usually from 114 µM), for inactives: top-dose activity change, negative = inhibition, usual class: inhibitors. AlphaScreen JMJD2A-Tudor / H3K4me3 peptide binding; also: potency is read from the fitted curve at half-maximal effect; % is scaled to controls: 0 for no effect and ±100 for the full control effect; nearly all actives have a fitted effect of over 50% in size
# G9a block: qHTS Assay for Inhibitors of Histone Lysine Methyltransferase G9a. G9a H3K9 monomethylation, AlphaScreen, 2 h. Potency, µM (top dose mostly 102 µM), for the others: at the highest dose activity, negative = inhibition, usual class: inhibitors. Histone-lysine N-methyltransferase EHMT2 (Homo sapiens), Q96KQ7. AID 504332, 2011. 8.8% of 350,000 active; also: potency is read from the fitted curve at half-maximal effect; % is scaled to controls: 0 for no effect and ±100 for the full control effect; nearly all actives have a fitted effect of over 75% in size
#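 Enzyme 20 nM + cpd, 15 min RT; add b-H3K9 pep 500 nM / SAM 20 uM; 2 h RT; anti-H3K9me1 Ab 0.5 ug/mL + SA donor / anti-rabbit acceptor beads 20 ug/mL each, 10 min; AlphaScreen read.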
# BAZ2B inh: qHTS Assay for Inhibitors of BAZ2B; AlphaScreen BAZ2B-H3K14Ac peptide displacement; AID 504333, 2011; Potency, µM (highest dose often 114 µM), without a hit: at the highest dose activity change, negative = inhibition, usual class: inhibitors; 4.4% of 360,000 active; Bromodomain adjacent to zinc finger domain protein 2B (Homo sapiens), Q9UIF8; also: potency is read from the fitted curve at half-maximal effect; % is scaled to controls: 0 for no effect and ±100 for the full control effect; nearly all actives have a fitted effect of over 60% in size
#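 Multi-concentration screen (max 110 uM) measuring displacement of acetylated histone H3 peptide from BAZ2B by AlphaScreen, using 50 nM protein, 50 nM peptide and 10 ug/mL streptavidin donor plus Ni-chelate acceptor beads.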
# HP1b chromo inh: HTS for Inhibitors of HP1-beta Chromodomain Interactions with Methylated Histone Tails | Chromobox protein homolog 1 (Homo sapiens), P83916 | AlphaScreen HP1-beta / biotin-H3K9me3 peptide binding | Potency, µM (doses to about 114 µM), for the others: at the highest dose activity change, negative = inhibition, actives largely listed as inhibitors | 0.56% of 390,000 active | AID 540317, 2011; also: potency is read from the fitted curve at half-maximal effect; nearly all actives have a fitted effect of over 70% in size
#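 HP1-beta protein (50 nM final) preincubated 30 min at room temperature with biotinylated H3(1-18)K9me3 peptide (50 nM) in PBS pH 7.4, 0.01% Tween-20, then compound added for 30 min. AlphaScreen streptavidin donor/nickel chelate acceptor beads (10 ug/mL final), 30 min dark, luminescence read.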
# PI5P4K alpha inh: qHTS for Inhibitors of phosphatidylinositol 5-phosphate 4-kinase (PI5P4K). Phosphatidylinositol 5-phosphate 4-kinase type-2 alpha (Homo sapiens), P48426. PI5P4Kalpha enzyme, ADP-Glo luminescence, 60 min; active compounds read low. max response, %. 1.2% of 330,000 active; active = max response of -50% or lower; inconclusive = between -30% and -50%; inactive = -30% or higher; also: value at the top dose of about 77 µM; % is scaled to controls: 0 for no effect and ±100 for the full control effect
#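 Reactions run in 0.038 M HEPES pH 7.4, 0.28 mM EGTA, 0.1% CHAPS and 5% DMSO, with PI5P4Kalpha, substrate, compound and 5 microM ATP final, one hour at room temperature. Readout is ADP-Glo luminescence.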
# PLK1 PBD block: qHTS for Inhibitors of PLK1-PDB (polo-like kinase 1 - polo-box domain): Primary Screen; Serine/threonine-protein kinase PLK1 (Homo sapiens), P53350; Plk1 PBD binding of FITC phosphopeptide, fluorescence polarization; Potency, µM, without a hit: max response, negative = inhibition, most hits filed as inhibitors; 2.8% of 360,000 active; also: potency is read from the fitted curve at half-maximal effect; series mostly up to about 57 µM; % is scaled to controls: 0 for no effect and ±100 for the full control effect; nearly all actives have a fitted effect of over 65% in size
# Target sequence (P53350 whole entry, looked up, the tested form may be a part): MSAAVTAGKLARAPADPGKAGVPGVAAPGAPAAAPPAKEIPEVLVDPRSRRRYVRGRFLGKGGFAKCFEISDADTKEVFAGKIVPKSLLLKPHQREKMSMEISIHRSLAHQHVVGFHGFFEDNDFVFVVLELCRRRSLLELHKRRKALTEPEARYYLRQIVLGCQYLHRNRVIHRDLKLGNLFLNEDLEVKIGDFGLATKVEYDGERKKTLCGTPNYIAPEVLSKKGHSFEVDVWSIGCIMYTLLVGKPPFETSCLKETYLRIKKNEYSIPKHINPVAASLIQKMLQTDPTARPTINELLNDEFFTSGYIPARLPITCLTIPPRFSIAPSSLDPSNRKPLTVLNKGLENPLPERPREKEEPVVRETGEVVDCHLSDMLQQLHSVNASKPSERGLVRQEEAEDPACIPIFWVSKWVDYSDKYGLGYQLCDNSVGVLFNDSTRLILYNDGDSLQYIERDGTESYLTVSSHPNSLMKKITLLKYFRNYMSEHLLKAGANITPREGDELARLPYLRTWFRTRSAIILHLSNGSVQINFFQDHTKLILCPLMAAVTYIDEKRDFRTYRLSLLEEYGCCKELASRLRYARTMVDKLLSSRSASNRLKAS
# An asterisk follows results filed as active; ? = inconclusive; · = not tested or not shown; ! = repeats disagree; [ ] = dose if it differs, or a comment. An excerpt weighted towards active compounds, which were near 12% of everything screened. Unless noted, calls follow the shape of the dose curve; as a rule, active = well fitted curve in the direction sought with a large enough effect; inconclusive = small, poorly fitted or top-dose-only effect, or another doubt; inactive = no such curve, though single readings can be large; an effect the other way counts as inactive or inconclusive.
SMILES,JMJD2A Tudor,G9a block,BAZ2B inh,HP1b chromo inh,PI5P4K alpha inh,PLK1 PBD block
O=C(NC1CCCCCC1)C1c2ccccc2C(=O)N1C1CC1 (configuration not stated),-5%,8.9µM*,-3%,6%,·,-8%
CC(=O)Nc1cccc(OCC(=O)Nc2sccc2C(N)=O)c1,-18%,-3%,-14%,28%,-7,-5%
c1nc(NCCc2cnc[nH]2)c2ccc(-c3ccc4c(c3)OCO4)cc2n1,79µM*,·,·,·,·,·
Cc1nn(-c2ccccc2)c(C)c1NC(=O)COC(=O)Cc1ccccc1F,2%,-47%[0.501 µM],1%,24%,0,3%
Cc1cc(C)n(C(=O)/C=C/c2cccs2)n1,27%,-7%[12.7 µM],56µM*,80%,1,-6%
COc1ccc(CNC(=O)c2cc3oc4ccccc4c3n2C)cc1OC,?,-9%[59 µM],-3%,25%,·,·
COc1ccc(OC)c2sc(N3CCN(C(=O)c4ccc5ncsc5c4)CC3)nc12,?,40µM*,?,?,1,-7%
O=C(O)CN1C(=O)/C(=C/c2ccc(SCc3ccccc3)o2)SC1=S,56µM*,18µM*,25µM*,?,?,10%
Cc1ccc(NC2=C/C(=N/S(=O)(=O)c3cccs3)c3ccccc3C2=O)cc1,-28%[57.1 µM],2.8µM*,?,?,-23,-6%
C=C(C)COc1ccc2c(C)c(CCC(=O)NC3CC3)c(=O)oc2c1,18%,27%,-2%,23%,-1,0%
CC(C)CC(=O)N1CCN(Cc2ccccc2Cl)CC1,-100%,4%[0.501 µM],50µM*,?,-1,-4%
COc1ccccc1-c1nc(C#N)c(N2CC(C)CC(C)C2)o1 (configuration not stated),-5%,?,?,5%,-9,-4%
CCOc1cccc2cc(C(=O)Oc3ccc(OC)cc3)c(=O)oc12,-29%,20µM*,-25%,12%,3,-4%
CCN(c1ccccc1)S(=O)(=O)c1ccc2[nH]cc(C(=O)NCCOC)c(=O)c2c1,-18%,13%[12.7 µM],10%,0%,-10,-4%
C/C(=N/NC(=O)c1cc(O)c(O)c(O)c1)c1ccc([N+](=O)[O-])cc1,45µM*,7.1µM*,40µM*,?,?,?
Cc1ccc(S(=O)(=O)N2CCN(C(=O)c3cc4c(s3)CCCC4)CC2)cc1,-5%,16%[12.7 µM],10%,51%,6,4%
COc1ccc(/C=C2\SC(=S)N(CC(=O)OCC(=O)Nc3ccc(C)cc3Cl)C2=O)cc1,?,14µM*,-26%,5%,-3,-8%
O=C(Nc1cccnc1)c1cc2c(ccc3ccccc32)o1,56µM*,?,79µM*,11%,-4,-4%
O=c1cc(-c2ccc(O)c(O)c2)oc2cc(O)c([C@@H]3O[C@H](CO)[C@@H](O)[C@H](O)[C@H]3O)c(O)c12,32µM*!,·,·,11%,-5,3%
Cc1ccc(S(=O)(=O)CC(=O)Nc2sc3c(c2C(N)=O)CCCC3)cc1,-34%,-22%[59 µM],-2%,32%,·,·
C=C1CCN(C(Cc2ccccc2)C(=O)O)S(=O)(=O)c2ccccc21 (configuration not stated),1%,·,·,35%,·,·
O=C(O)[C@@H]1CCCN1S(=O)(=O)c1cccc(S(=O)(=O)N2CCC[C@H]2C(=O)O)c1,-10%,?,-6%,54%,5,1%
O=C(NCC1CCCN1S(=O)(=O)c1ccccc1)C(=O)NC1CC1 (configuration not stated),35µM*,50µM*,5%,0%,-8,-12%
Oc1ccc(/C=N/n2c(C3CCCCC3)n[nH]c2=S)c(O)c1,14µM*,1.6µM*,-33%,-10%,-24,?
NCC[C@H](O)C(=O)N[C@@H]1C[C@H](N)[C@@H](O[C@H]2O[C@H](CN)CC[C@H]2N)[C@H](O)[C@H]1O[C@H]1O[C@H](CO)[C@@H](O)[C@H](N)[C@H]1O,·,-3%[12.7 µM],·,·,·,·
SMILES,JMJD2A Tudor,G9a block,BAZ2B inh,HP1b chromo inh,PI5P4K alpha inh,PLK1 PBD block
O=C(NCCC1CCCCN1S(=O)(=O)c1ccccc1)C(=O)NC1CCCC1 (configuration not stated),-7%,-2%[0.501 µM],-4%,28%,-1,-6%
Oc1ccc(C2C(c3ccccc3)=NN=C(c3ccccc3F)N2O)c(O)c1 (configuration not stated),-31%,50µM*,?,-16%,-17,-13%
CC1CC(N(C(=O)c2ccc(Cl)cc2)c2ccccc2)c2ccccc2N1C(=O)c1ccco1 (configuration not stated),-33%,45µM*,-34%,8%,2,-6%
CCn1c(N2CCN(S(=O)(=O)c3ccccc3C(F)(F)F)CC2)nc2ccccc21,-14%[57.1 µM],50µM*,?,9%,-2,-12%
CCOC(=O)N1CCN(S(=O)(=O)c2ccc(C(=O)N(CCN(C)C)c3nc4ccc(Cl)cc4s3)cc2)CC1,-9%,?,-23%,12%,-4,-14%
Cc1cccc(NC(=O)CCN2C(=O)C3C4C=CC(C4)C3C2=O)n1 (configuration not stated),-12%[11.4 µM],-5%,-3%,-1%,-28,12µM*
O=C(CCS(=O)(=O)c1cccs1)Nc1ccc(C(=O)Nc2ccccc2F)cc1,-6%,-47%[59 µM],0%,26%,·,·
O=S(=O)(Nc1ncnc2sc3c(c12)CCC3)c1ccc(Cl)s1,-34%,10µM*,?,20%,-6,?
COc1cc(/C=N/N=C2/C(=O)Nc3ccccc32)cc(OC)c1O,?,2.8µM*,50µM*,-55%,?,-13%
COc1cc(C(=O)COC(=O)c2ccncc2)cc(OC)c1OC,-18%,·,·,-3%,1,-15%
Cc1ccc(CNc2ccc3c(c2)ncn3C(C)C)cc1,?,11µM*,35µM*,8%,0,0%
CC1CCCCC1NC(=O)CCNS(=O)(=O)c1ccc(Cl)cc1 (configuration not stated),2%,19%,-3%,56%,-2,1%
COc1cc(/C=N/NC(=O)/C(=C\c2ccc3c(c2)OCO3)NC(=O)c2ccccc2)ccc1O,-7%,-9%,-8%,-5%,-13,-9%
CCOc1ccc(NC(=O)c2cc(SC)ccc2Cl)cc1,-4%,11%[59 µM],8%,22%,-5,-17%
c1ccc2c(-c3ccc(OCCN4CCCCC4)cc3)c(-c3ccsc3)sc2c1,40µM*,·,·,-7%,-1,2%
CC(C)CN(CCOc1cccc(N2C(=O)C3=C(CCCC3)C2=O)c1)CC(C)C,-2%[57.1 µM],8%[59 µM],6%,77%,6,-10%
CN(C)c1ccc(-c2nc(-c3cccs3)c(-c3cccs3)[nH]2)cc1,?,8.9µM*,?,-21%,·,·
